The subject of experiment [1] is Zika virus NS2B-NS3 protease (unlinked complex). Nature of the experiment: Primary screen GU Rhodamine qHTS for Zika virus inhibitors: Unlinked NS2B-NS3 protease assay (AID 1347159). Also: nearly all actives have a fitted effect of over 60% in size. In short, it runs like this:
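In dose–response format, inhibition of unlinked protease (25 nM) was measured with 1.5 microM bis-peptide Rhodamine110 substrate. Aprotinin served as the intraplate control.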
Background: qHTS replaces the single test concentration by a dilution series.

Experiment [2] concerns Zika virus NS2B-NS3 protease (linked construct). Briefly: Primary screen NINDS Rhodamine qHTS for Zika virus inhibitors (AID 1347160). Also: nearly all actives have a fitted effect of over 55% in size. In short, it runs like this:
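Each compound, titrated, sat 15 min with 25 nM linked protease before 1.5 microM Rhodamine110 substrate went in. Fluorescence gain over the next 15 min, in pH 8.0 Tris with Tween 20, gave Hill-fitted curves.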

Inconclusive results are not listed. Where a call stands in place of a potency, no number is given. The source made the active and inactive calls. Calls follow the shape of the dose curve; as a rule, active = well fitted inhibition curve with a large enough effect; inconclusive = small, poorly fitted or top-dose-only effect; inactive = no such curve, though single readings can be large or run the other way.

With `c1cc(NC2CCNCC2)nc(-c2cnc3ccccn23)c1`, the Potency entry in experiment [1] and in experiment [2] was “inactive” throughout.
As for `COC(=O)c1ccc2c(c1)nc(NC(=O)c1ccccc1)n2CCCc1ccccc1`, the Potency entry in experiment [1] and in experiment [2] was “inactive” each time.
As to `O=C(NCCO)c1cccc(-c2cc(Nc3ccc(OC(F)(F)F)cc3)ncn2)c1`, the Potency result in experiment [1] and in experiment [2] was “inactive” each time.
As for `CN1CCN(C2=Nc3ccccc3Nc3ccc(OS(=O)(=O)C(F)(F)F)cc32)CC1`, the Potency entry in experiment [1] and in experiment [2] was “inactive” each time.
In the case of `Fc1ccc(N2CCN(CCC3OCCc4ccccc43)CC2)cc1` (stereo not drawn), the Potency entry in experiment [1] and in experiment [2] was “inactive” each time.
With `O=[N+]([O-])c1cn2c(n1)OC[C@@H](OCc1ccc(-c3ccc(OC(F)(F)F)cc3)nc1)C2`, the Potency entry in experiment [1] and in experiment [2] was “inactive” throughout.
Consider `COC(=O)C(Cc1ccc(OCCn2c(=O)sc3cc(C(=O)c4ccccc4)ccc32)cc1)C(=O)OC`, for which the Potency entry in experiment [1] and in experiment [2] was “inactive” throughout.
Take `C[C@@]12C(=O)N(c3ccc(C(=O)Nc4cccc5cccnc45)cc3)C(=O)[C@@H]1[C@@H]1C=C[C@H]2C1`: the Potency entry in experiment [1] and in experiment [2] was “inactive” in each case.
In the case of `CCN(Cc1ccccc1)C(=O)Cn1c(=O)n(C)c2cnc(-c3ccccc3)nc21`, the Potency result in experiment [1] and in experiment [2] was “inactive” each time.
Take `Cc1ccc(N2CCN(S(=O)(=O)N3CCCCC3)CC2)c(C)c1`: the Potency result in experiment [1] and in experiment [2] was “inactive” in each case.
Turning to `COc1cc(-c2cn(C3CCc4c(F)cccc4N(CC(F)(F)F)C3=O)nn2)ccc1-n1cnc(C)c1` (stereo not drawn), the Potency result in experiment [1] and in experiment [2] was “inactive” each time.
Regarding `COc1cc2c(cc1OC)CN(C(=O)/C=C/c1c(-c3ccccc3)n(C)c3ncccc13)CC2`, the Potency entry in experiment [1] and in experiment [2] was “inactive” in each case.
For `Cc1[nH]c2ccccc2c1CCNCc1ccc(/C=C/C(=O)NO)cc1`, the Potency entry in experiment [1] and in experiment [2] was “inactive” throughout.
Regarding `CCNC1(C(N)=O)CCN(c2ncnc3c2nc(-c2ccccc2Cl)n3-c2ccc(Cl)cc2)CC1`, the Potency entry in experiment [1] and in experiment [2] was “inactive” throughout.

The values above are taken from PubChem BioAssay (NCATS).
